Bioassay records deposited in PubChem by National Center for Advancing Translational Sciences (NCATS).
In the library only some 10% were active in any assay of this set; here they are far more common.
BAZ2B inh: inhibitors of human BAZ2B bromodomain; Q9UIF8; AlphaScreen BAZ2B-H3K14Ac peptide displacement; Potency, µM (doses to about 114 µM), inactives show at the highest dose activity change, negative = inhibition, actives largely listed as inhibitors; actives 4.4% (n = 360,000); AID 504333; note: % is set by controls: 0 for no effect and ±100 for the full control effect; nearly all actives have a fitted effect of over 60% in size
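Protein-peptide AlphaScreen: BAZ2B 50 nM, b-H3K14Ac 50 nM, 1x PBS pH 7.4 + 0.01% Tween-20. Preincubation 30 min RT; cpd 30 min RT (top 110 uM); beads 20 min RT, light-protected.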
JMJD2A Tudor: inhibitors of human JMJD2A Tudor domain; AID 504339; actives 4.4% (n = 390,000); AlphaScreen JMJD2A-Tudor / H3K4me3 peptide binding; O75164; Potency, µM (series often up to 114 µM), for the others: at the top dose activity change, negative = inhibition, actives largely listed as inhibitors; note: % is set by controls: 0 for no effect and ±100 for the full control effect; nearly all actives have a fitted effect of over 50% in size
GLS inhibitor: inhibitors of human glutaminase (GLS); O94925; AID 624170; actives 0.21% (n = 410,000); Potency, µM (highest dose often 45.5 µM), without a hit: at the top dose activity change, negative = inhibition, actives largely listed as inhibitors; GLS enzymatic activity, qHTS titration; note: % is set by controls: 0 for no effect and ±100 for the full control effect
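Read-out is an Amplex red fluorescence increase coupled through glutamate oxidase and HRP, measured before and after 30 min room-temperature incubation. hKGA is in 45 mM KH2PO4 (pH 8.2) with 0.02% Tween-20; glutamine added as 1mM solution.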
G9a inh: G9a (human) methyltransferase inhibition. actives 8.8% (n = 350,000). Potency, µM (highest dose often 102 µM), without a hit: at the highest dose activity, negative = inhibition, most hits filed as inhibitors. G9a H3K9 monomethylation, AlphaScreen, 2 h. AID 504332. Q96KQ7; note: % is set by controls: 0 for no effect and ±100 for the full control effect; nearly all actives have a fitted effect of over 75% in size
Target sequence (Q96KQ7 913-1193 limits assumed): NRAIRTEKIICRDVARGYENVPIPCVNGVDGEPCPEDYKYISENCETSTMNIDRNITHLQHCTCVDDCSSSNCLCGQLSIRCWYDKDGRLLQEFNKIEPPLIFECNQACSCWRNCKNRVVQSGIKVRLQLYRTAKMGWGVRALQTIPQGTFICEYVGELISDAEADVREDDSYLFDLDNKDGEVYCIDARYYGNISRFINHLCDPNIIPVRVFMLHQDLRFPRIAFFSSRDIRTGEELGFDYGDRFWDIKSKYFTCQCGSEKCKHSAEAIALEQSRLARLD
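Enzyme 20 nM + cpd, 15 min RT; add b-H3K9 pep 500 nM / SAM 20 uM; 2 h RT; anti-H3K9me1 Ab 0.5 ug/mL + SA donor / anti-rabbit acceptor beads 20 ug/mL each, 10 min; AlphaScreen read.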
HP1b chromo inh: blocks HP1-beta chromodomain binding to methylated histone tails. P83916. AlphaScreen HP1-beta / biotin-H3K9me3 peptide binding. Potency, µM (series often up to 114 µM), for inactives: top-dose activity change, negative = inhibition, usual class: inhibitors. actives 0.56% (n = 390,000). AID 540317; note: nearly all actives have a fitted effect of over 70% in size
Target sequence (P83916 whole entry, looked up): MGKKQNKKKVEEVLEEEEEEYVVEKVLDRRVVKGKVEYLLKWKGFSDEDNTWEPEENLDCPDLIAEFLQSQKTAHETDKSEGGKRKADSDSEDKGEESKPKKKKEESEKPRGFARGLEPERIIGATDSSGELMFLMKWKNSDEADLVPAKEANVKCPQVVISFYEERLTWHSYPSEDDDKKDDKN
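Compound inhibition of the preformed complex between 50 nM HP1-beta and 50 nM biotinylated H3K9me3 peptide was read by AlphaScreen. Buffer was PBS pH 7.4 with 0.01% Tween-20. Incubations ran 30 min at room temperature, with 10 ug/mL donor/acceptor beads.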
An asterisk follows results filed as active; ? = inconclusive; . = no result given; [ ] = dose if it differs, or a comment. Calls come from the whole dose curve; as a rule, active = well fitted curve in the direction sought with a large enough effect; inconclusive = small, poorly fitted or top-dose-only effect, or another doubt; inactive = no such curve, though single readings can be large; an effect the other way counts as inactive or inconclusive. Potency is the fitted concentration of half-maximal effect.

SMILES	BAZ2B inh	JMJD2A Tudor	GLS inhibitor	G9a inh	HP1b chromo inh
Cc1nn2c(=O)cc(COc3ccc(/C=C(\C#N)C(=O)Nc4ccc(F)cc4)cc3)nc2s1	-24%	-7%	?	4%[59 µM]	64%
Cn1c(=O)c2c(nc3n(-c4ccc(O)cc4)c(-c4ccc(Br)cc4)cn23)n(C)c1=O	-13%	-3%	4%	17%[59 µM]	39%
CN(C)c1ccc(/C=C(/C(=O)c2ccc(Cl)cc2Cl)n2cncn2)cc1	50µM*	?	15%	-8%[59 µM]	-11%
C#CCOCCOCCOCCNc1nc(N2CCN(C(=O)[C@H](Cc3cc4ccccc4[nH]3)n3cc([C@@H](N)Cc4ccc(O)cc4)nn3)CC2)nc(N2CCN(C(=O)[C@H](Cc3cc4ccccc4[nH]3)n3cc([C@@H](N)CC(C)C)nn3)CC2)n1	?	50µM*	10%	?	-24%
CCC(CO)Oc1cc(NCc2ccc(C)cc2)c2ncn(C(C)C)c2c1 (stereo not given)	.	56µM*	19%	.	-3%
O=[N+]([O-])c1ccccc1Nc1cccc(F)c1	.	45µM*	6%	.	?
COc1cccc(Cn2c(=O)n(-c3ccc(C)c(F)c3)c(=O)c3sc4ccccc4c32)c1	1%	5%	-10%	4%[59 µM]	32%
O=C1CC(SCc2nc3ccccc3[nH]2)C(=O)N1c1cccc(F)c1 (stereo not given)	3%	-12%	8%	?	27%
CCN(C(=O)c1sc2nc3n(c(=O)c2c1C)CCCC3)c1ccccc1F	-3%	-26%	2%	13µM*	79%
COc1cc(NC(=O)C2=CC(c3cccs3)=NS(=O)(=O)N2C)cc(OC)c1OC	?	?	11%	45µM*	8%
CCN(CC)c1ccc(NC(=O)/C=C/c2cc(Br)ccc2OC)cc1	8.9µM*	4µM*	36%	2%[0.0925 µM]	?
O=C(Nc1cccc(Oc2ccc(C(=O)O)c(C(=O)O)c2)c1)c1ccc(-c2ccccc2)cc1	50µM*	-14%[11.4 µM]	?	.	?
CCC(C)n1c(/C=C/c2ccccc2)nc2ccccc21 (stereo not given)	95%	77%	-2%	77%[59 µM]	97%
COc1ccc(NC(=S)N(CCc2c(C)[nH]c3ccc(C)cc23)Cc2cccnc2)cc1	35µM*	50µM*	3%	50µM*	-22%
O=C(O)CSc1cc(C(=O)c2cc(F)ccc2O)cn2c(=O)c3c(-c4ccccc4)csc3nc12	56µM*	56µM*	9%	50µM*	0%[57 µM]
COc1ccc(C(=O)COC(=O)c2ccccn2)c(OC)c1	.	-20%	-16%	.	10%[57 µM]
Cc1cccc(N=C2NC(=O)/C(=C/c3cccn3C)S2)c1C	32µM*	?	0%	?	-16%
COc1cc(C)ccc1OCCSc1nc2ccc(NC(=O)c3cccs3)cc2s1	-2%	-21%	1%	2%[59 µM]	23%
CCCn1c(SCC(=O)NC2CCCCC2)nnc1-c1ccccn1	?	10%	-8%	-3%	43%
CN(C1CCCCC1)S(=O)(=O)c1ccc2c(c1)c(=O)c(C(=O)NCc1ccccc1Cl)cn2C	.	-11%	-5%	-5%[59 µM]	26%
O=c1c(S(=O)(=O)c2ccccc2)cn(Cc2ccc(F)cc2)c2cc(N3CCCCC3)c(F)cc12	-1%	-2%	1%	10%[59 µM]	67%
CCCC(C)(C)C(=O)N1CCC1(C)C(=O)Nc1cccc2ccccc12 (stereo not given)	.	.	1%	.	.
C[N+](C)(C)CCC(=O)c1cccc2ccccc12	.	.	.	0.5µM*	.
CC(=O)c1cccc(-n2c(CCC(=O)O)ccc2-c2cccs2)c1	50µM*	56µM*	39%	?	?
O=C1CSC(c2ccc([N+](=O)[O-])cc2)N1c1ccc(O)cc1 (stereo not given)	17%	-1%	-7%	-29%	12%
SMILES	BAZ2B inh	JMJD2A Tudor	GLS inhibitor	G9a inh	HP1b chromo inh
Cc1ncc(N=Nc2ccc(F)cc2)c(-c2ccc(Cl)cc2)n1	-28%	-25%	5%	2%[59 µM]	-7%
CCCCCc1c(-c2ccc(F)cc2F)ncn1CCc1ccccc1OC	.	.	4%	.	.
COc1ccc(NC(=O)c2ccccc2NC(=O)C2CCCCC2C(=O)O)cc1 (stereo not given)	.	-6%	2%	.	30%
CC(NCC(=O)NC(=O)NCCC1=CCCCC1)c1ccc(S(N)(=O)=O)cc1 (stereo not given)	.	22µM*	1%	.	?
Cc1cccc(OCCn2c(S(=O)(=O)O)nc3ccccc32)c1	-6%	-18%	14%	.	7%
Cc1cc(-c2ccccc2)nc2oc(C(=O)NN)c(N)c12	-20%	-21%	-8%	24%[59 µM]	37%
Cc1ccc(CSC2=Nc3ccccc3C3=NC(CCC(=O)NCc4ccco4)C(=O)N23)cc1 (stereo not given)	?	-32%	-4%	?	?
COc1ccc(/C=C2/CCC(CN3CCOCC3)C2=O)cc1 (stereo not given)	.	79µM*	14%	.	?
COCCN(CCOC)Cc1cc(=O)oc2cc3c(cc12)CCC3	-26%	-12%	-5%	50µM*	52%
COc1cccc(NC(=O)CCC2CCN(C(=O)c3cncs3)CC2)c1	2%	-5%	5%	40µM*	30%
CCCn1c(=O)c(C(=O)NNC(=O)c2ccccc2Cl)c(O)c2ccccc21	-1%	-14%	4%	4%	38%
Cc1nn(-c2ccccc2)c2c1CC(=O)Nc1ccccc1-2	.	-14%	-11%	.	32%
CCOC(=O)c1sc(Nc2ccc(Br)cc2)nc1C	-26%	56µM*	2%	?	9%
CCc1ccc2oc(-c3ccc(C)c(NC(=O)c4ccc(C#N)cc4F)c3)nc2c1	-4%	-14%	1%	5%[59 µM]	29%
COC(=O)C1=CN(c2ccc(F)cc2)C=C(C(=O)OC)C1c1ccc(O)cc1	-2%	10%	4%	8%	31%
CCOC(=O)c1sc2nc3c(SCCC#N)cc(C(=O)c4cc(F)ccc4O)cn3c(=O)c2c1C	-23%	-26%	23%	?	13%
COc1ccc(N2CCN(CCCNC(=O)c3cc4sccc4n3C)CC2)cc1	40µM*	32µM*	46%	14µM*	-52%
NS(=O)(=O)c1ccc(NN=C2CCCCC2)c([N+](=O)[O-])c1	?	?	-2%	8%[59 µM]	-35%
CCS(=O)(=O)Nc1cc(-c2nc3cccnc3s2)ccc1C	9%	1%	7%	50µM*	23%
COCCNC(=O)c1cccc2c(-c3ccnn3C)coc12	.	.	-8%	.	.
CN1CCN(Cc2cn[nH]c2-c2ccc(F)cc2F)[C@@H](c2ccccc2)C1	2%	-13%	-6%	12%	10%
CCCOc1cccc(C2c3c(oc4ccc(F)cc4c3=O)C(=O)N2CCc2ccc(OC)cc2)c1 (stereo not given)	1%	-4%	-2%	-5%[59 µM]	34%
